The results in this text go back to ChEMBL document CHEMBL2218924, “A broad activity screen in support of a chemogenomic map for kinase signalling research and drug discovery” (Biochem J, 2013).

Test [1] deals with Vascular endothelial growth factor receptor 3 (Homo sapiens) (UniProt P35916). The conditions noted are these: at 10 µM.
In test [2] the target is Macrophage colony-stimulating factor 1 receptor (Homo sapiens) (UniProt P07333). As to conditions: at 1 µM.
The target is the same in test [3]. The conditions noted are these: at 10 µM.
For test [4], the target named is Tyrosine-protein kinase Fyn (Homo sapiens) (UniProt P06241). As to conditions: at 1 µM.
Test [5] has the same target. The conditions noted are these: at 10 µM.
Test [6] concerns the target T1, Mitogen-activated protein kinase kinase kinase kinase 2 (Homo sapiens) (UniProt Q12851).
T1 sequence (whole entry): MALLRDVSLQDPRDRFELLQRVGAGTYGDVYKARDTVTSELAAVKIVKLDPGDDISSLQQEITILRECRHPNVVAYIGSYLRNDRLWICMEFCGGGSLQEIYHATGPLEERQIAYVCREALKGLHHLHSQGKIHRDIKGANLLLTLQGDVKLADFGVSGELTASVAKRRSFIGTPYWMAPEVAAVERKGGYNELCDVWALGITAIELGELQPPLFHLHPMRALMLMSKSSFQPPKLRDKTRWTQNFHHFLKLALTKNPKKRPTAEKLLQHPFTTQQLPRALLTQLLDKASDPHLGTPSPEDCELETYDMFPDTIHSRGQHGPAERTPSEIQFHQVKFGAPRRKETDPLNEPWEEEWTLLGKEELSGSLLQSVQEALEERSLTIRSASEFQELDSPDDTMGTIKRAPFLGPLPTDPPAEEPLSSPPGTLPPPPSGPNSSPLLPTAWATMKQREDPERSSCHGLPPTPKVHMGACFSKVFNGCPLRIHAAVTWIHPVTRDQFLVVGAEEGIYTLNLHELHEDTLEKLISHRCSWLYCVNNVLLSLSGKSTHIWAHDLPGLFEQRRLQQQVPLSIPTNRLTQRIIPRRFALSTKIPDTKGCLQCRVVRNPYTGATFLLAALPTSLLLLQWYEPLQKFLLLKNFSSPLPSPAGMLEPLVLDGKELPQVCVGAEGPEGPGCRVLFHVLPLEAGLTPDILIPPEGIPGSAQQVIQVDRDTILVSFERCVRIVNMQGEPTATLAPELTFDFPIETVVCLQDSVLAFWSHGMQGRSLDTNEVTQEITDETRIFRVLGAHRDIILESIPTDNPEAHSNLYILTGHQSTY
As to conditions: at 1 µM.

Test [7] has as its target T1, Mitogen-activated protein kinase kinase kinase kinase 2 (Homo sapiens). The conditions noted are these: at 10 µM.
In test [8] the target is G protein-coupled receptor kinase 5 (Homo sapiens) (UniProt P34947). The conditions noted are these: at 10 µM.
Test [9] addresses G protein-coupled receptor kinase 6 (Homo sapiens) (UniProt P43250). As to conditions: at 10 µM.
For test [10], the target named is T2, Rhodopsin kinase GRK7 (Homo sapiens) (UniProt Q8WTQ7).
T2 sequence (whole entry): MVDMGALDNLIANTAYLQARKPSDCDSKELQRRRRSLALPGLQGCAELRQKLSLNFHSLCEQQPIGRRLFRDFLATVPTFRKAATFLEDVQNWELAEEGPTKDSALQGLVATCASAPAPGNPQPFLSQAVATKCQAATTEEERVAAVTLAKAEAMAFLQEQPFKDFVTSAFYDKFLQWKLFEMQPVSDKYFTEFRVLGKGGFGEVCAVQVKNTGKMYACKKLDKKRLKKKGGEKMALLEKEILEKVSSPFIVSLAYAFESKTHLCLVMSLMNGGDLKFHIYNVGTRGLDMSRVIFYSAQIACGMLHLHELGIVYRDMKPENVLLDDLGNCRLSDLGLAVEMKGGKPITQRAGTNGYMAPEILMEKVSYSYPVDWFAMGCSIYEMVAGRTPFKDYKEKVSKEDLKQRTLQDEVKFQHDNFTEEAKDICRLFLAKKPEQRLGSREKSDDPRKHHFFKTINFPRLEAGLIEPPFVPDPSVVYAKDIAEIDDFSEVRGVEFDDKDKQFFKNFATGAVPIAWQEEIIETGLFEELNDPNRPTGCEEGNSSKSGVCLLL
The conditions noted are these: at 1 µM.

Each structure is given as a SMILES string.

Chain of Tyrosine-protein kinase Fyn (Homo sapiens) (P06241 2-537 limits assumed): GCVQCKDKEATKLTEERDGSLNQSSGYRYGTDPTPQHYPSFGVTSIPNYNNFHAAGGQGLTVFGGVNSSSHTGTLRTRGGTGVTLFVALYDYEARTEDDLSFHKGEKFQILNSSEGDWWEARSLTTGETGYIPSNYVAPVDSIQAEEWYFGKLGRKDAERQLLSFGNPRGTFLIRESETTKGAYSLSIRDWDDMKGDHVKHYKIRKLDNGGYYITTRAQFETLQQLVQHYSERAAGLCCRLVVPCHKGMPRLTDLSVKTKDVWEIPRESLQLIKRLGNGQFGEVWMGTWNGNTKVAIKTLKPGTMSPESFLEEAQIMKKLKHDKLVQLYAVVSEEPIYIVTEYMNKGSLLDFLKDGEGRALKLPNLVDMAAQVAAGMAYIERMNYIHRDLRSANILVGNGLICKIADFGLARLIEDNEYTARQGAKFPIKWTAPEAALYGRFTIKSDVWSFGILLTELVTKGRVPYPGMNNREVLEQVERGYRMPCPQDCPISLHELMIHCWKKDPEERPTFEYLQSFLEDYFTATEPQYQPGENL
Chain of Macrophage colony-stimulating factor 1 receptor (Homo sapiens) (P07333 whole entry): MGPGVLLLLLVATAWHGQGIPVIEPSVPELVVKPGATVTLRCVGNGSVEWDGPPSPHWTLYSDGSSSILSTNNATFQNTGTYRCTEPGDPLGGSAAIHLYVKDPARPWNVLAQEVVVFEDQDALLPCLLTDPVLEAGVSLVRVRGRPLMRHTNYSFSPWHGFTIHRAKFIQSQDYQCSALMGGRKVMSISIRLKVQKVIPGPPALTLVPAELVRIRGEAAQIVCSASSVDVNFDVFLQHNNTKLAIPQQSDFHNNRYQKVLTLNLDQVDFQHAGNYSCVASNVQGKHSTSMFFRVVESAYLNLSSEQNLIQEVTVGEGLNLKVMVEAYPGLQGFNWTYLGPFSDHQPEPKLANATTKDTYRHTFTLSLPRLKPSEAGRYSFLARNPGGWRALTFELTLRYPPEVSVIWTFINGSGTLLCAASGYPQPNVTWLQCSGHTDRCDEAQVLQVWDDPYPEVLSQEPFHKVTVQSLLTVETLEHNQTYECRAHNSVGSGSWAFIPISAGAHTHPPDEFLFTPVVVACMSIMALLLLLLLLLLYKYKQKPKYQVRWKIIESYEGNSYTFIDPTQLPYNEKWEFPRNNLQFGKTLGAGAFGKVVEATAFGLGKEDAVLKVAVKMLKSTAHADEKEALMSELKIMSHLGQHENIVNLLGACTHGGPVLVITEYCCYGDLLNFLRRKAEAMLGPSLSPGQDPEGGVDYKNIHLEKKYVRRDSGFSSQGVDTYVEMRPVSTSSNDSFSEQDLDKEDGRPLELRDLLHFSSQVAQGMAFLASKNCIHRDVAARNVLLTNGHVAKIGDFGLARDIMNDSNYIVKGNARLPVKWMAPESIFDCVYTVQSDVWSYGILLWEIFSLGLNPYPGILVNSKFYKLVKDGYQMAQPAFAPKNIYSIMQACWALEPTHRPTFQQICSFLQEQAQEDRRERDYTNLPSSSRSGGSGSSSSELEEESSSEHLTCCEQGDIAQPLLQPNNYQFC
Chain of G protein-coupled receptor kinase 5 (Homo sapiens) (P34947 whole entry, looked up): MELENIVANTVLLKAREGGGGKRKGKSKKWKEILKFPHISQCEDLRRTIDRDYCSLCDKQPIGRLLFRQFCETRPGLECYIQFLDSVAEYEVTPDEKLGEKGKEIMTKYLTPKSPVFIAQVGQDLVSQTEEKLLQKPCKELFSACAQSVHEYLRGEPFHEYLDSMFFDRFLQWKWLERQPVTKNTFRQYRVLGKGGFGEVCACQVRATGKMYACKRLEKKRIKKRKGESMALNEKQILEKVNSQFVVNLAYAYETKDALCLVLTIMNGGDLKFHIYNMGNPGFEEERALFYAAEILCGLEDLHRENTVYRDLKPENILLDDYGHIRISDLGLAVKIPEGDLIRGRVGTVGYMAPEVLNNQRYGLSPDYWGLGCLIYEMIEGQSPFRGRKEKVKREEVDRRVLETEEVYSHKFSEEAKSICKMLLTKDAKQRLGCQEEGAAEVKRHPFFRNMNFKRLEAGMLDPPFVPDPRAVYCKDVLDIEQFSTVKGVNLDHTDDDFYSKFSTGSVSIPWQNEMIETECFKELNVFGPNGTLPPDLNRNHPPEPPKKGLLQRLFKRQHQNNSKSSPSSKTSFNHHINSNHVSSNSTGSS
Chain of Vascular endothelial growth factor receptor 3 (Homo sapiens) (P35916 whole entry): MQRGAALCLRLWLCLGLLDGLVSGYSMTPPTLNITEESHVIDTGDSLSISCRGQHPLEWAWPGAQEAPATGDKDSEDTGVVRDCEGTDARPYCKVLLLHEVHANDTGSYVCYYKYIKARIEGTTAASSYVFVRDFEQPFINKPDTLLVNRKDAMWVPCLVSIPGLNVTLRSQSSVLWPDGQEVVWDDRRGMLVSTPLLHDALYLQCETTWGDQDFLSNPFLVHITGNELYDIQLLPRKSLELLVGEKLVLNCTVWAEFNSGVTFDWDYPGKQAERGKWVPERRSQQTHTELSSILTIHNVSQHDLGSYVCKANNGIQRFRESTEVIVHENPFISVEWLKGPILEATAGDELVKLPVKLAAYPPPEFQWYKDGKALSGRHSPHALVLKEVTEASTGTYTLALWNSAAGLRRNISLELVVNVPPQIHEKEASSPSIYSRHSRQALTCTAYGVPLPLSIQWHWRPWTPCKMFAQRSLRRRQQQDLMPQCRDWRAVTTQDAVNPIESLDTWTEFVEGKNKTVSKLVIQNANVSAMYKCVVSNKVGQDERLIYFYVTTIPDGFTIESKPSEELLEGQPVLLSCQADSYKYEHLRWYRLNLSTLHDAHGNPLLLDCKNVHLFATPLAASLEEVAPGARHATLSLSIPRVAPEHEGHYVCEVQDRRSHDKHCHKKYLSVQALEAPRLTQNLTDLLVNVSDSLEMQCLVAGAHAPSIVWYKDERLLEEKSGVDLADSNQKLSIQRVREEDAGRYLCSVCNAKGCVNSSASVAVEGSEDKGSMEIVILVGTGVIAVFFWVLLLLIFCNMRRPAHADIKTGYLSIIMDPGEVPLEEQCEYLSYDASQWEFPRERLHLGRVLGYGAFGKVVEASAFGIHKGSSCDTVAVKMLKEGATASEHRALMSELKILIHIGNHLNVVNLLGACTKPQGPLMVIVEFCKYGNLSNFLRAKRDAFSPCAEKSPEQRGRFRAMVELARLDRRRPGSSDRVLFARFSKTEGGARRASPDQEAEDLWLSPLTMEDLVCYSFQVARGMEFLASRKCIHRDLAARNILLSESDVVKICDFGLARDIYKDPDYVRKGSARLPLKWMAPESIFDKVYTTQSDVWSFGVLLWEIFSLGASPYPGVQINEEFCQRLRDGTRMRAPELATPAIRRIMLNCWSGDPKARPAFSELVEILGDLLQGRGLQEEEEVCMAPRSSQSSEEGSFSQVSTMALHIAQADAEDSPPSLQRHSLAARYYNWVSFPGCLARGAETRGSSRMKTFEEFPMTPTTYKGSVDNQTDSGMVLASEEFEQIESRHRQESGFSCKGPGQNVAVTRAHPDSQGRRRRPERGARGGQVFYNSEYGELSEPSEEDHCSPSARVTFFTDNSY
Chain of G protein-coupled receptor kinase 6 (Homo sapiens) (P43250 whole entry, looked up): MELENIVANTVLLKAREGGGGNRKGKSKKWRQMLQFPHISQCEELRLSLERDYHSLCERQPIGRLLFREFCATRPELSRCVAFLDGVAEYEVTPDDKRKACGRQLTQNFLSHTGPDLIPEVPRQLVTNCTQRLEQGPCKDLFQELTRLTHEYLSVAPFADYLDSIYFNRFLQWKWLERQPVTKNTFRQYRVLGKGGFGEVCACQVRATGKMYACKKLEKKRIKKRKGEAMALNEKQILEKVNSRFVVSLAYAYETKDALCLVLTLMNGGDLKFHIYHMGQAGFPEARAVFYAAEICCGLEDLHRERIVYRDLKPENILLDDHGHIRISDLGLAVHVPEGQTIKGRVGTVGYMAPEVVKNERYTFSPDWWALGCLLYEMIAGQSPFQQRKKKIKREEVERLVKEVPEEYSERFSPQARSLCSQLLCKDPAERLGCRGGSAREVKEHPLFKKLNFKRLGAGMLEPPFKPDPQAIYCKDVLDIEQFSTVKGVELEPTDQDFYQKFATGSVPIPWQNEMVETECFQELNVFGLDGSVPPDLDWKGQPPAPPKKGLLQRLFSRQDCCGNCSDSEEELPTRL

With `Ic1cccc(CSc2nnc(-c3ccncc3)o2)c1`, the residual activity in test [1] was determined as 15%; in [2], 71%; in test [3], 53%; in [4], 71%; in test [5], 84%; in test [6] it was 49%. Further, the residual activity in test [7] stood at 35%; in [8] it was 89%; in test [9], 83%; in [10], 88%.

As for `CCC(=O)Nc1ccc2ncnc(Nc3cccc(Br)c3)c2c1`, the residual activity in test [1] worked out at 65%; in [2] it was 94%; in [3], 61%; in test [4], 85%; in [5], 67%; in test [6], 77%. The residual activity in test [7] worked out at 69%; in [8], 93%; in test [9] it was 83%; in test [10] it was 96%.

As to `CC#CC(=O)Nc1cc2c(Nc3ccc(F)c(Cl)c3)ncnc2cn1`, the residual activity in test [1] worked out at 93%; in [2], 88%; in [3], 83%; in test [4], 96%; in test [5], 88%; in test [6] it was 91%. Moreover, the residual activity in test [7] turned out to be 84%; in test [8] it was 93%; in [9], 83%; in [10], 98%.

For the compound `Cc1ccc(S(=O)(=O)/C=C/C#N)cc1`, the residual activity in [1] came out at 89%; in [2], 84%; in [3], 89%; in test [4] it was 88%; in test [5], 100%; in [6], 90%. Also, the residual activity stood at 89% in [7], 101% in [8], 94% in test [9] and 95% in [10].

On to `COc1ccc(CNc2nc(N(CCO)CCO)nc3c2ncn3C(C)C)cc1`, for which the residual activity in test [1] worked out at 30%; in test [2], 91%; in test [3], 69%; in test [4], 70%; in test [5] it was 90%; in [6], 78%. In addition, the residual activity in [7] is 78%; in test [8] it was 93%; in test [9], 86%; in test [10], 76%.

With `N#CCCc1ccc2c(c1)-c1[nH]c3ccc([N+](=O)[O-])cc3c1CC(=O)N2`, the residual activity in test [1] was 2%; in test [2], 24%; in test [3], 19%; in test [4], 17%; in test [5] it was 1%; in [6] it was 2%. Further, the residual activity in [7] amounted to 2%.

On to `CNc1cc2c(Nc3cccc(Br)c3)ncnc2cn1`, for which the residual activity in [1] came to 38%; in test [2] it was 88%; in test [3], 59%; in test [4], 57%; in test [5], 16%; in [6], 81%. For the same compound, the residual activity in [7] was determined as 34%; in test [8], 100%; in test [9] it was 90%; in test [10], 93%.

As to `CN(C)c1ccc(/C=C2\C(=O)Nc3ccccc32)cc1`, the residual activity in test [1] amounted to 1%; in test [2] it was 8%; in test [3], 2%; in test [4], 83%; in test [5], 56%; in [6], 83%. Besides, the residual activity in test [7] turned out to be 25%; in test [8], 86%; in [9], 90%; in test [10], 96%.

Turning to `O=C(O)c1ccc2c3c1cccc3c(=O)n1c3ccccc3nc21`, the residual activity worked out at 43% in test [1]; 102% in [2]; 75% in test [3]; 80% in test [4]; 59% in test [5]; 38% in test [6]. The residual activity in test [7] was 21%; in [8] it was 70%; in test [9] it was 91%; in test [10], 102%.

For `Cn1cc(/C=C2\C(=O)Nc3ccc(S(N)(=O)=O)cc32)c2ccccc21`, the residual activity in test [1] is 3%; in test [2], 52%; in test [3], 12%; in test [4], 10%; in test [5], 3%; in [6] it was 7%. For the same compound, the residual activity stood at 1% in [7], 37% in test [8], 89% in [9] and 14% in test [10].

Take `CO[C@H]1C[C@@H]2CC[C@@H](C)[C@@](O)(O2)C(=O)C(=O)N2CCCC[C@H]2C(=O)O[C@H]([C@H](C)C[C@@H]2CC[C@@H](O)[C@H](OC)C2)CC(=O)[C@H](C)/C=C(\C)[C@@H](O)[C@@H](OC)C(=O)[C@H](C)C[C@H](C)/C=C/C=C/C=C/1C`: the residual activity in test [1] worked out at 106%; in test [2], 85%; in test [3], 65%; in test [4], 88%; in [5], 95%; in test [6], 85%. Moreover, the residual activity in test [7] was 79%; in test [8], 99%; in [9] it was 83%; in test [10], 94%.

As to `c1ccc2c(-c3ccncc3)c[nH]c2c1`, the residual activity in test [1] came to 60%; in test [2] it was 110%; in test [3] it was 92%; in test [4] it was 89%; in test [5], 78%; in test [6] it was 86%. For the same compound, the residual activity in test [7] stood at 50%; in test [8] it was 97%; in test [9], 83%; in [10] it was 96%.

On to `O=C(Nc1cccc(Nc2cc(Nc3cccc(C(F)(F)F)c3)ncn2)c1)C1CC1`, for which the residual activity in [1] came out at 61%; in test [2], 71%; in test [3] it was 37%; in test [4] it was 92%; in [5], 36%; in [6], 100%. Besides, the residual activity in [7] worked out at 70%; in test [8], 100%; in test [9] it was 97%; in [10], 102%.

Regarding `Oc1ccc(Nc2nc(-c3ccc(Cl)cc3)cs2)cc1`, the residual activity in test [1] was 21%; in test [2] it was 72%; in [3] it was 43%; in test [4] it was 87%; in test [5], 68%; in test [6], 97%. Further, the residual activity in [7] was 60%; in test [8], 100%; in [9], 102%; in test [10], 103%.

On to `COc1ccc(S(=O)(=O)N(CCO)c2ccccc2CN(C)C/C=C/c2ccc(Cl)cc2)cc1`, for which the residual activity amounted to 93% in [1]; 78% in [2]; 64% in [3]; 73% in [4]; 37% in [5]; 85% in test [6]. Further, the residual activity in [7] worked out at 81%; in test [8] it was 87%; in test [9], 86%; in [10] it was 99%.

On to `CC(C)n1cnc2c(NCc3ccccc3)nc(NCCCO)nc21`, for which the residual activity in [1] came to 68%; in [2] it was 101%; in test [3], 77%; in [4], 93%; in [5], 1%; in test [6], 87%. Also, the residual activity in [7] stood at 75%; in [8], 93%; in [9], 87%; in [10], 94%.

As for `O=c1cc(-c2cccc3c2Sc2ccccc2S3)oc(N2CCOCC2)c1`, the residual activity stood at 69% in [1]; 101% in [2]; 74% in [3]; 91% in [4]; 94% in test [5]; 101% in [6]. Moreover, the residual activity in test [7] came out at 101%; in [8] it was 99%; in test [9], 101%; in [10] it was 96%.
